Among all 370,000 compounds or so, about 2,800 (0.76%) were called active. The full list was thinned out, with actives kept by preference. Values without a mark were called inactive. Cut-off read from the data, not from the text of the source: active = inhibition above about 21%; inactive = the rest.

In this experiment the target is E3 ubiquitin-protein ligase UHRF1 (Homo sapiens) (UniProt Q96T88). Put plainly: UHRF1 methylated DNA binding inhibitors, primary screen, counter-screen for MBD2 inhibitor project, biochemical, TR-FRET, human UHRF1, single concentration (AID 687016).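 Note: UHRF1 SRA domain binding a hemimethylated CpG hairpin DNA probe; 0% = median of test compound wells and 100% = reference inhibitor.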 The conditions noted are these: UHRF1 binding to methylated oligo, at 4.4 µM, stronger effect = higher value. For orientation: Counterscreens check selectivity or assay interference.
Sequence of E3 ubiquitin-protein ligase UHRF1 (Homo sapiens) (Q96T88 whole entry, looked up, the tested form may be a part): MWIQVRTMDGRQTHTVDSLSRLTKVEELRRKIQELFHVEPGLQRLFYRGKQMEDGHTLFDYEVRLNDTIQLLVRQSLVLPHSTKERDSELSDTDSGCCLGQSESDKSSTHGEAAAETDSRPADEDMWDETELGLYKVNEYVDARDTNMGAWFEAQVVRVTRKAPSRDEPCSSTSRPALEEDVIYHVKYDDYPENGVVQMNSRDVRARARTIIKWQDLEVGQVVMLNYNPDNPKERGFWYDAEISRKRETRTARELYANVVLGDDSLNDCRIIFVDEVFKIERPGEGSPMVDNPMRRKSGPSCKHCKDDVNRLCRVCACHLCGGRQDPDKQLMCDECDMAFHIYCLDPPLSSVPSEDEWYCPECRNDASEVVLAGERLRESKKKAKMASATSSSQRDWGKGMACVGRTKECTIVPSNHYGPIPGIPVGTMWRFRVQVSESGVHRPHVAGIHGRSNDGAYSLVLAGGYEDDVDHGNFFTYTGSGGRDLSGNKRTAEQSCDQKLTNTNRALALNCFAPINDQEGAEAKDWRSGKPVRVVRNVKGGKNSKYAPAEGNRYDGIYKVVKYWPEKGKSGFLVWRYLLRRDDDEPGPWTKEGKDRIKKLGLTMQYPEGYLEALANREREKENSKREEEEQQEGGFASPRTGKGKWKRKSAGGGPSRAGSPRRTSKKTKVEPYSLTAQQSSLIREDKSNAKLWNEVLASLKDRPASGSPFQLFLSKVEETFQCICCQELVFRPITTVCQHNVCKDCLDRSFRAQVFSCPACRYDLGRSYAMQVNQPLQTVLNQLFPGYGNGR
With `O=C(CSc1nnc(COc2ccccc2)n1Cc1ccco1)c1ccc2ccccc2c1`, the inhibition (in general, the relative decrease from the control value, in per cent) is -1.9%.
For `COc1ccc(N2CCN(CCNS(=O)(=O)c3ccc([N+](=O)[O-])cc3)CC2)cc1`, the inhibition is -0.84%.
The same measure for `CCN(CC(=O)Nc1ccc(NC(C)=O)cc1)C(=O)C1CC(=O)N(Cc2ccc(C)cc2)C1` (centres undefined): 21.3% (active); for `S=C(NC1CCCCC1)NN1CCOCC1`: 32.8% (active).
For the compound `CCOC(=O)c1ccc2[nH]c(C)c(CN3CCN(C)CC3)c(=O)c2c1`, the inhibition was -2.6%.
The same measure for `C=CCOC/C=C/C#CCN(CC=C)Cc1ccc(OC)cc1OC`: -1.02%; for `C=CCN1C(=O)[C@H](CC(=O)N2CCN(C(=O)OCC)CC2)[C@@]2(C(=O)OCC)CCCC=C12`: -2.61%; for `CCOC(=O)[C@@]12CCC3=C1N(CCC3)C(=O)[C@H](CC(=O)N1CCN(C(=O)c3ccco3)CC1)C2`: -1.01%.
Turning to `O=C(Nc1cc(Cl)cc(Cl)c1)OCCN1CCCC12CCC(c1ccccc1)CC2` (centres undefined), the inhibition is -2.5%.
Consider `CCOc1cc2[nH]c(=S)n(CCCN3CCCC3=O)c(=O)c2cc1OCC`, for which the inhibition is -0.84%.
The same measure for `COc1ccc(C2Nc3ccccc3C(=O)N2Cc2cccs2)cc1COc1c(C)cccc1C` (centres undefined): 1.56%; for `Cc1ccccc1CSc1nnc(CCCCCNC(=O)OC(C)(C)C)o1`: 0.59%; for `Cc1ccccc1NC(=O)Cn1nnc(-c2ccccc2F)n1`: -2.25%.
Turning to `COc1cccc(CSc2nnc(-c3cccnc3)n2Cc2ccccc2)c1`, the inhibition was -0.03%.
For the compound `O=C(O)c1ccc(NN=CC2=C(N3CCOCC3)/C(=C/c3ccccc3)CC2)cc1`, the inhibition was 22.5% (active).
Regarding `CN(CC#CCC(c1ccccc1)c1ccccc1)C(C)(C)C`, the inhibition is -0.47%.
The same measure for `Cc1noc(C)c1NC(=O)Nc1cccc2c1O[C@H](CN(C)C(=O)Nc1ccccc1)[C@@H](C)CN([C@H](C)CO)C2=O`: -2.78%.
The same measure for `O=S1(=O)c2ccc(Br)cc2OC[C@@H](Cc2ccccc2)N1Cc1cn(Cc2ccco2)nn1`: -5.15%; for `O=C(CSCc1ccc(Br)cc1)Nc1ccc(S(=O)(=O)N2CCCCCC2)cc1`: -1.33%; for `COc1ccc(-n2c(SCC(=O)Nc3ccc(C)c(Cl)c3)nc3ccccc3c2=O)cc1`: 0.63%.
The same measure for `CNS(=O)(=O)c1cccc(C(=O)NC2CCCc3ccccc32)c1` (centres undefined): -0.54%.
For the compound `O=C(NCC(c1cccs1)N1CCOCC1)c1cc(Cl)ccc1[N+](=O)[O-]` (centres undefined), the inhibition was 29.1% (active).
As for `CN1[C@H](Cc2ccccc2)COc2cccc(N3CCSCC3)c2S1(=O)=O`, the inhibition is 6.46%.
As for `CCCCCCCCCOC1OC(CO)C(O)C(O)C1NC(C)=O` (centres undefined), the inhibition was 53.3% (active).
As for `COc1ccc(-n2c(COc3ccc(C)cc3)nnc2SCC(=O)Nc2ccc(Oc3ccccc3)cc2)cc1`, the inhibition was -5.28%.
The same measure for `O=C(CCCCCN1C(=O)C2C3C=CC(C3)C2C1=O)Nc1ccccn1` (centres undefined): -0.7%; for `CCOC(=O)[C@]12CCCC3=C1N(CCC3)C(=O)[C@@H](CC(=O)NCc1cccs1)C2`: -1.06%; for `CCCCn1c(N)c(N(CC(C)C)C(=O)c2ccc(Br)o2)c(=O)[nH]c1=O`: 0.08%.
The same measure for `C=CCc1cccc2cc(C(=O)N3CCN(C(=O)OCC)CC3)c(=O)oc12`: -2.84%.
Take `O=C(c1cccc(C(F)(F)F)c1)N1CC[C@H]2[C@H](CCCN2Cc2cc(F)cc(F)c2)C1`: the inhibition was -0.64%.
For `C[C@@H](NC(=O)c1ccccc1OCC(=O)Nc1ccc(I)cc1)C(=O)N(C)Cc1ccccc1`, the inhibition was 0.7%.
The same measure for `CCCCN1C(=O)C(CC(=O)NCc2cccs2)CC(C(=O)N2CCOCC2)=C1C` (centres undefined): 22.9% (active); for `COc1ccccc1CCNC(=O)C1CCN(c2nc(C)cc(C)n2)CC1`: 2.65%; for `CCN(CCO)C(=S)Nc1cc(C(=O)OC)ccc1C(=O)OC`: 2.08%.
With `CCCCN(C)Cc1c(C)[nH]c2ccc(Cl)cc2c1=O`, the inhibition was 27% (active).
`Nc1[nH]c(/C=C2/CCCCC2n2[nH]c(=O)n(-c3ccccc3)c2=O)c(Cc2ccccc2)[n+]1Cc1ccccc1` (centres undefined): the inhibition is 15.8%.
The same measure for `Cc1cc(C)c2nc3nc(C)cc(C)c3c(N)c2c1`: 26.9% (active); for `C=CCN1C(C(=O)OC)CN(Cc2cn(Cc3ccccc3)nn2)CCS1(=O)=O` (centres undefined): 15.8%; for `CC(C)c1ccc(NC2CCCN(C(=O)c3ccncc3)C2)cc1` (centres undefined): 1.9%.
The same measure for `COc1ccc(/C=C2\CC3(OC(C)=O)CCCN2C3)cc1` (centres undefined): -2.63%; for `COc1ccc(C(=O)OCCN(C)C2CN(Cc3cn(Cc4cccc(C)c4)nn3)S(=O)(=O)C2)cc1OC` (centres undefined): 13.8%.
For the compound `O=C(CC(n1cncn1)C(Cl)(Cl)Cl)c1ccc([N+](=O)[O-])cc1` (centres undefined), the inhibition is 0.74%.
The same measure for `Oc1ccc(N2CCN(C(=S)NCc3ccccc3)CC2)cc1`: 40.4% (active).
As for `O=C(Nc1ccc(Br)cc1)OCCN1C(=O)CCC12CCC(c1ccccc1)CC2` (centres undefined), the inhibition is -4.19%.
The same measure for `O=C(O)c1cc(S(=O)(=O)NC2CCCc3ccccc32)ccc1O` (centres undefined): 26.4% (active); for `C=CCN(Cc1ccc2c(c1)OCO2)C(C#CC1CC1)C(C)(C)C` (centres undefined): 1.41%.
For the compound `COc1ccc(N2C(=O)C(CC(=O)Nc3ccccc3)N(Cc3ccc(OC)c(OC)c3)C2=O)cc1` (centres undefined), the inhibition is 1.08%.
For the compound `COCCOC(=O)C1=C(C)NC(=O)NC1c1cc2c(cc1Br)OCO2` (centres undefined), the inhibition was 0.79%.
The same measure for `CC(C)C(=O)N1CCN(c2nc(-c3ccccc3)c3c(c2C#N)CC(C)(C)OC3)CC1`: -0.61%; for `O=C(c1ccncc1)N1CC[C@H]2[C@H](CCCN2Cc2ccc(F)cc2)C1`: -0.99%; for `COC(=O)c1ccc(NC(=S)NN2CCOCC2)cc1`: -1.42%.
`CC(C)(C)N(Cc1ccccc1)C(=O)c1ccncc1`: the inhibition is 1.02%.
Take `COc1ccc(NS(=O)(=O)c2ccc(C)c(C(=O)NCC(c3cccs3)N3CCOCC3)c2)cc1` (centres undefined): the inhibition is 3.98%.
In the case of `C=CC1=C(C(=O)O)N2C(=O)[C@@H](NC(=O)/C(=N/OCC(=O)O)c3csc(N)n3)[C@H]2SC1`, the inhibition is 93.7% (active).
The same measure for `OCC(CO)(CO)NCc1ccc(-c2ccccc2)cc1`: 24.9% (active); for `CN(C)[C@H]1CCN(c2cccc3c2S(=O)(=O)N2CC[C@H](C2)O3)C1`: -0.6%.
The same measure for `Cc1ccc(C(=O)N(Cc2ccccn2)CC2CCCO2)cc1` (centres undefined): 0.72%; for `CCCC[C@H]1C2CC(OC(=O)NCc3ccccc3)C(C2)[C@H]2CCCCN21` (some centres undefined): 2.4%.
On to `COc1ccc(CCn2c(=N)c(C(=O)NCC3CCCO3)cc3c(=O)n4cccc(C)c4nc32)cc1OC` (centres undefined), for which the inhibition is 24.6% (active).
The same measure for `c1csc(-c2nnc(SCc3nc4ccccc4[nH]3)o2)c1`: -2.92%; for `O=C(NCCCc1ccccc1)[C@H](Cc1ccccc1)NC1(C(=O)NCCc2c[nH]c3ccccc23)CCC1`: 0.93%.
The same measure for `Cc1cc(C)c2nc(-c3ccco3)cc(C(=O)O)c2c1`: 73.6% (active); for `COC(=O)C1CN(CCc2ccccc2)CCS(=O)(=O)N1Cc1cccc(Cl)c1` (centres undefined): 1.44%; for `O=C(OCC(=O)N1CCN(c2ccccc2)CC1)c1ccc([N+](=O)[O-])s1`: -3.28%.
The same measure for `COc1ccccc1C(=O)CSc1nnc(-c2ccccn2)n1-c1ccccc1`: 0.85%; for `C=C(C)C#CC(Cc1ccccc1)NCC1CC1` (centres undefined): -0.06%; for `Nn1c(SCC(=O)Nc2ccc(S(N)(=O)=O)cc2)nnc1-c1n[nH]c2c1CCC2`: 0.51%.
For the compound `CCN(C(=O)COC(=O)c1cc(S(=O)(=O)N2CCc3ccccc32)ccc1OC)C1CCS(=O)(=O)C1` (centres undefined), the inhibition was -0.66%.
The same measure for `O=C(CSc1nnc(-c2cccc(Cl)c2)n1Cc1ccco1)Nc1ccc(OCc2ccccc2)cc1`: -1.67%; for `NC(=O)c1ccc(CN2CCC(Cc3ccccc3)CC2)cc1`: -0.37%.
Consider `CN(C)CCNC(=O)c1ccc(Cl)c2cc3ccccc3nc12`, for which the inhibition is 30.7% (active).
The same measure for `CC(CN1CCOCC1)c1ccccc1` (centres undefined): 55.2% (active); for `N#Cc1ccc(OC[C@@H](O)CN2CCC(C(O)(c3ccccc3)c3ccccc3)CC2)c(F)c1`: -0.23%; for `C=CCc1cccc2cc(C(=O)NC3CCCC3)c(=O)oc12`: 2.45%.
The same measure for `CC(=O)c1cccc(-c2cnc3c(NC=O)cc(-c4ccc(N5CCN(C)CC5)cc4)cn23)c1`: -0.16%; for `O=C(OC12CCCN(C1)/C(=C/c1ccccc1)C2)c1ccco1` (centres undefined): 3.41%; for `CCN(CC)C(=O)Cn1cc(S(=O)(=O)CC(=O)NCc2ccc3c(c2)OCO3)c2ccccc21`: 22.7% (active).
In the case of `CCCCN1CCN(C(=O)c2ccc3c(c2)NC(=O)C(C)(C)O3)CC1`, the inhibition was 0.61%.
With `CC(c1ccc(N)cc1)c1cn(C)c2ccccc12` (centres undefined), the inhibition was 2.19%.

For the origin of these results see PubChem BioAssay AID687016 (The Scripps Research Institute Molecular Screening Center, 2013).
